Experimental data published in paper PMC7862700, “An all-to-all approach to the identification of sequence-specific readers for epigenetic DNA modifications on cytosine”.

Columns and labels:
Test in all cases: DAPPL (digital affinity profiling via proximity ligation, sequencing); 10 mM Tris-HCl pH 7.5, 50 mM NaCl, 1 mM DTT, 4% glycerol, room temperature, 30 min; GST-TFs on glutathione beads, 16-mer random dsDNA library, 0.1% formaldehyde crosslink after washing; high values mean tight binding
FEV = biological target: T1, FEV (Homo sapiens, UniProt Q99581 1-238); settings: protein: recombinant; tags: N-terminal GST; dsDNA, one strand shown
T1 sequence: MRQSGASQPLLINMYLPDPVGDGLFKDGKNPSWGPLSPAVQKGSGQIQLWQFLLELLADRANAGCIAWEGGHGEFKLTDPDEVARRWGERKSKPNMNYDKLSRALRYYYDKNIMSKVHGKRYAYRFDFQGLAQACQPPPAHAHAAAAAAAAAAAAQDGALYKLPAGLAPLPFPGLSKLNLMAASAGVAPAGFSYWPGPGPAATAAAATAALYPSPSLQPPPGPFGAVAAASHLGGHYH
Summary of the method: (§1)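 Yeast served to express human transcription factors as GST fusions, which were then captured on glutathione beads and labelled with DNA barcodes. Pooled with a tag-only sample, they were incubated with 200 nmole of a 16-mer random double-stranded DNA library for 30 min at room temperature in Tris/NaCl/DTT/glycerol buffer, washed, crosslinked with 0.1% formaldehyde, ligated by proximity, amplified by PCR and sequenced. Dividing each hexamer's read frequency for a factor by its frequency for the tag-only sample gives the binding signal.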

ETV5 = ETV5 (Homo sapiens, UniProt P41161 1-510); settings: protein: recombinant; tags: N-terminal GST; dsDNA, one strand shown
ETV5, sequence (P41161 whole entry): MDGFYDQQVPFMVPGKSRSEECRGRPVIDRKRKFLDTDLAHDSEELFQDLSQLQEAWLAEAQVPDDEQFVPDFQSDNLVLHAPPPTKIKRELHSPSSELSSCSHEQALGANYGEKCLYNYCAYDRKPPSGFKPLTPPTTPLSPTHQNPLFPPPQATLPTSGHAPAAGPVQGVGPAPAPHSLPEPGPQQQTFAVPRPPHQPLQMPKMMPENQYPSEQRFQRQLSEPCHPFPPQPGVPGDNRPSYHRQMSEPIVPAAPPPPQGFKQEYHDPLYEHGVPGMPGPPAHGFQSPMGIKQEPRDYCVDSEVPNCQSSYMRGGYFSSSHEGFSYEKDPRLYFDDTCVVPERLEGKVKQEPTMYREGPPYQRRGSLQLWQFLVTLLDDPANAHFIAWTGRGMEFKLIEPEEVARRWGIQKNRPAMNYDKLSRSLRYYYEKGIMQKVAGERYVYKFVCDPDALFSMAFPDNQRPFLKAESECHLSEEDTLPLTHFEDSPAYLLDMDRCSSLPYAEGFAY
Summary of the method: as §1

HSF1 = HSF1 (Homo sapiens, UniProt Q00613 1-529); settings: protein: recombinant; tags: N-terminal GST; chain copies: 3; dsDNA, one strand shown
HSF1, sequence (Q00613 whole entry): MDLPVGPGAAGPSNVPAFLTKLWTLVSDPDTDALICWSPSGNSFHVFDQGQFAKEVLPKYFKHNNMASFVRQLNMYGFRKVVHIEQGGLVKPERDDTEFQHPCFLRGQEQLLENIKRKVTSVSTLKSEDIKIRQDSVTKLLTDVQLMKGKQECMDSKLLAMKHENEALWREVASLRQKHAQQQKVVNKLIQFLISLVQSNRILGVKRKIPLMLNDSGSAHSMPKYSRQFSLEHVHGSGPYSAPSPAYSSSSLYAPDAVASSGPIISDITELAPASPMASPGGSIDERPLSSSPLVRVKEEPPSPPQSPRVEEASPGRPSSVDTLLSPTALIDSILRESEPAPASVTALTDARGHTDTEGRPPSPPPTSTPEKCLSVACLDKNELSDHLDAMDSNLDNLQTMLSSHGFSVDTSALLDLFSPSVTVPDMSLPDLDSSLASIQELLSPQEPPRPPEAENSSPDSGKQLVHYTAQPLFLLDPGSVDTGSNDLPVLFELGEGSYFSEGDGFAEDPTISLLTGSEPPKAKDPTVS
Summary of the method: as §1

SPIC = biological target: T2, SPIC (Homo sapiens, UniProt Q8N5J4 1-248); settings: protein: recombinant; tags: N-terminal GST; dsDNA, one strand shown
T2 sequence: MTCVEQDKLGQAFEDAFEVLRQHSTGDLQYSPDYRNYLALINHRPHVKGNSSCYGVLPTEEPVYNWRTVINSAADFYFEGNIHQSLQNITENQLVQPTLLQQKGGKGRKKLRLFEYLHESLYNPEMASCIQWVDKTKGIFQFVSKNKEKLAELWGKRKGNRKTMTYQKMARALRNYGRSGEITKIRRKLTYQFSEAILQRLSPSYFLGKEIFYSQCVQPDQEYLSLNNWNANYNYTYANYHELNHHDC
Summary of the method: as §1

ELF4 = ELF4 (Homo sapiens, UniProt Q99607 1-663); settings: protein: recombinant; tags: N-terminal GST; dsDNA, one strand shown
ELF4, sequence (Q99607 whole entry): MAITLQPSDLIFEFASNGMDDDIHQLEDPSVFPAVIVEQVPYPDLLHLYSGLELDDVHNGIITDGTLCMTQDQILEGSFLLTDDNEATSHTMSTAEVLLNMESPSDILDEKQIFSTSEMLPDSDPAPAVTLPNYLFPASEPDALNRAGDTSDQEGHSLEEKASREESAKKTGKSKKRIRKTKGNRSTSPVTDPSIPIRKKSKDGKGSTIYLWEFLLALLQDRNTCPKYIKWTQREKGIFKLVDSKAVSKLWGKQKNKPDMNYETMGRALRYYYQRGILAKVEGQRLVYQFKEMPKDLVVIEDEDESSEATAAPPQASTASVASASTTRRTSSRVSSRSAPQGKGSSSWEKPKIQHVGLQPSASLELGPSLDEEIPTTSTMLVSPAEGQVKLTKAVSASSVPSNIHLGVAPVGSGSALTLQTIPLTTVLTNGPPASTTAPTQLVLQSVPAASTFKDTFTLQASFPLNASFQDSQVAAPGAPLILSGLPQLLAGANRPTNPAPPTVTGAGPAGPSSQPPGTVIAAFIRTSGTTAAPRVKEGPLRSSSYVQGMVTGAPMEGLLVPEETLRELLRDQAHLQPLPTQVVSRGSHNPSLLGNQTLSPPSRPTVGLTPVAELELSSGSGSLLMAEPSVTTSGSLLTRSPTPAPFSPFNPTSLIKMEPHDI
Summary of the method: as §1

ELK4 = biological target: T3, ELK4 (Homo sapiens, UniProt P28324-2 1-405); settings: protein: recombinant; tags: N-terminal GST; dsDNA, one strand shown
T3 sequence: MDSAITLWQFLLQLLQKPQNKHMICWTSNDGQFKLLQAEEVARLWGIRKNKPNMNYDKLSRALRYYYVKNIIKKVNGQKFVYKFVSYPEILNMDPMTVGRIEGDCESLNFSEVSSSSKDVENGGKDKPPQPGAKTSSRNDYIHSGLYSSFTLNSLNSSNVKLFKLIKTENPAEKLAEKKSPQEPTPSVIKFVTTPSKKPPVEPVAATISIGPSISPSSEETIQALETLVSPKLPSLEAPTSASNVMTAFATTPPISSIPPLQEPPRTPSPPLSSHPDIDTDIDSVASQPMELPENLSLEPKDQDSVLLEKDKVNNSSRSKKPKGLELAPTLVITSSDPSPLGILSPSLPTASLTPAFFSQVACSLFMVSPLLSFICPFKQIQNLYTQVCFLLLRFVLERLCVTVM
Summary of the method: as §1

ETV2 = biological target: T4, ETV2 (Homo sapiens, UniProt O00321 1-342); settings: protein: recombinant; tags: N-terminal GST; dsDNA, one strand shown
T4 sequence: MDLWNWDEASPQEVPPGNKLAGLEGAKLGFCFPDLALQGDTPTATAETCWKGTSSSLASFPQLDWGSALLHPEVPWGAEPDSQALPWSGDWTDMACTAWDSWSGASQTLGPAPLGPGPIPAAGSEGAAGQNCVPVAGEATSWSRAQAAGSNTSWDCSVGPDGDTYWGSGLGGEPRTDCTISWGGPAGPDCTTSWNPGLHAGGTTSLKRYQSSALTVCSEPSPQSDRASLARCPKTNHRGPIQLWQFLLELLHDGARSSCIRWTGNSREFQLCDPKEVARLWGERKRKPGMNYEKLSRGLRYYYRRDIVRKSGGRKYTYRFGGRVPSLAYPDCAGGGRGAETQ
Summary of the method: as §1

ELF3 = biological target: T5, ELF3 (Homo sapiens, UniProt P78545 1-371); settings: protein: recombinant; tags: N-terminal GST; dsDNA, one strand shown
T5 sequence: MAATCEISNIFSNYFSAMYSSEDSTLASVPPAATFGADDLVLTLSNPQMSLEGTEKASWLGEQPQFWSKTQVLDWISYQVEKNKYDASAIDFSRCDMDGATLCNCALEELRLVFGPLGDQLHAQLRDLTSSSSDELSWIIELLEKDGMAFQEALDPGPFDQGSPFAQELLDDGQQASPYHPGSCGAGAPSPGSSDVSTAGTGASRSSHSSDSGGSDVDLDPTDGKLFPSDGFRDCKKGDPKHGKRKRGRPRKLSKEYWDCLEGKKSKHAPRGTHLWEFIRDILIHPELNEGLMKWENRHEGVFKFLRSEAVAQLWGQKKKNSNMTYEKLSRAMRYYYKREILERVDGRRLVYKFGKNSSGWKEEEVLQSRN
Summary of the method: as §1

CRX = CRX (Homo sapiens, UniProt O43186 1-299); settings: protein: recombinant; tags: N-terminal GST; dsDNA, one strand shown
CRX, sequence (O43186 whole entry): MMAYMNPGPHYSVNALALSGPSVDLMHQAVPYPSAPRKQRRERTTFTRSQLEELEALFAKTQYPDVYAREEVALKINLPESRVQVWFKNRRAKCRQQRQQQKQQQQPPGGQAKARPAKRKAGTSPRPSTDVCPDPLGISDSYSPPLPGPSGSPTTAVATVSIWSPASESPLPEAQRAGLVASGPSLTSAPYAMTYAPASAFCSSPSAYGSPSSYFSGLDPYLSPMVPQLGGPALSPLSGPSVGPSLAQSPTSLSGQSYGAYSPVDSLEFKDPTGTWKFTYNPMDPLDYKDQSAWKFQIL
Summary of the method: as §1

ETV1 = ETV1 (Homo sapiens, UniProt P50549 1-477); settings: protein: recombinant; tags: N-terminal GST; dsDNA, one strand shown
ETV1, sequence (P50549 whole entry): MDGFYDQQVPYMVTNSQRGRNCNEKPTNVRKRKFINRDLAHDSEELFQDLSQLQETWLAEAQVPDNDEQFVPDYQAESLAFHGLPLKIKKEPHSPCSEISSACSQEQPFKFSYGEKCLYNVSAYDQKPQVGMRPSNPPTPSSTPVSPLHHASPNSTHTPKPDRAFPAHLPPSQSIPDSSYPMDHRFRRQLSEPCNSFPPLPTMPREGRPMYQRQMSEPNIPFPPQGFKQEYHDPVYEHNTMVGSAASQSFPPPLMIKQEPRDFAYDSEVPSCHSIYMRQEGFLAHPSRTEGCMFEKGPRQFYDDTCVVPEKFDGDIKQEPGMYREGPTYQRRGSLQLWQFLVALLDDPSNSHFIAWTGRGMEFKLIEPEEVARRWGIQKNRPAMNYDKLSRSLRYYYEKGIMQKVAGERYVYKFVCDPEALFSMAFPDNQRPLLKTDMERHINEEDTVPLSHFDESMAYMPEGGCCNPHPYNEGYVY
Summary of the method: as §1

Row | Sequence | binding signal (FEV) | binding signal (ETV5) | binding signal (HSF1) | binding signal (SPIC) | binding signal (ELF4) | binding signal (ELK4) | binding signal (ETV2) | binding signal (ELF3) | binding signal (CRX) | binding signal (ETV1)
1 | TCCCTG | 1.28 fold enrichment (6-mer frequency, TF over GST control) | 1.35 fold enrichment (6-mer frequency, TF over GST control) | 1.24 fold enrichment (6-mer frequency, TF over GST control) | 1.38 fold enrichment (6-mer frequency, TF over GST control) | 1.31 fold enrichment (6-mer frequency, TF over GST control) | 1.19 fold enrichment (6-mer frequency, TF over GST control) | 1.38 fold enrichment (6-mer frequency, TF over GST control) | 1.2 fold enrichment (6-mer frequency, TF over GST control) | 1.3 fold enrichment (6-mer frequency, TF over GST control) | 1.35 fold enrichment (6-mer frequency, TF over GST control)
2 | AACGAA | 1.15 fold enrichment (6-mer frequency, TF over GST control) | 1.22 fold enrichment (6-mer frequency, TF over GST control) | 1.33 fold enrichment (6-mer frequency, TF over GST control) | 1.2 fold enrichment (6-mer frequency, TF over GST control) | 1.1 fold enrichment (6-mer frequency, TF over GST control) | 1.13 fold enrichment (6-mer frequency, TF over GST control) | 1.11 fold enrichment (6-mer frequency, TF over GST control) | 1.19 fold enrichment (6-mer frequency, TF over GST control) | 1.08 fold enrichment (6-mer frequency, TF over GST control) | 1.09 fold enrichment (6-mer frequency, TF over GST control)
3 | TTGACC | 1.33 fold enrichment (6-mer frequency, TF over GST control) | 1.41 fold enrichment (6-mer frequency, TF over GST control) | 1.16 fold enrichment (6-mer frequency, TF over GST control) | 1.45 fold enrichment (6-mer frequency, TF over GST control) | 1.44 fold enrichment (6-mer frequency, TF over GST control) | 1.4 fold enrichment (6-mer frequency, TF over GST control) | 1.38 fold enrichment (6-mer frequency, TF over GST control) | 1.27 fold enrichment (6-mer frequency, TF over GST control) | 1.19 fold enrichment (6-mer frequency, TF over GST control) | 1.41 fold enrichment (6-mer frequency, TF over GST control)
4 | AATTTT | 1.22 fold enrichment (6-mer frequency, TF over GST control) | 1.29 fold enrichment (6-mer frequency, TF over GST control) | 1.51 fold enrichment (6-mer frequency, TF over GST control) | 1.17 fold enrichment (6-mer frequency, TF over GST control) | 1.32 fold enrichment (6-mer frequency, TF over GST control) | 1.3 fold enrichment (6-mer frequency, TF over GST control) | 1.46 fold enrichment (6-mer frequency, TF over GST control) | 1.41 fold enrichment (6-mer frequency, TF over GST control) | 1.29 fold enrichment (6-mer frequency, TF over GST control) | 1.23 fold enrichment (6-mer frequency, TF over GST control)
5 | AGTACT | 1.28 fold enrichment (6-mer frequency, TF over GST control) | 1.19 fold enrichment (6-mer frequency, TF over GST control) | 1.03 fold enrichment (6-mer frequency, TF over GST control) | 1.35 fold enrichment (6-mer frequency, TF over GST control) | 1.19 fold enrichment (6-mer frequency, TF over GST control) | 1.12 fold enrichment (6-mer frequency, TF over GST control) | 1.11 fold enrichment (6-mer frequency, TF over GST control) | 1.29 fold enrichment (6-mer frequency, TF over GST control) | 1.02 fold enrichment (6-mer frequency, TF over GST control) | 1.19 fold enrichment (6-mer frequency, TF over GST control)
6 | TAGGCT | 1.25 fold enrichment (6-mer frequency, TF over GST control) | 1.19 fold enrichment (6-mer frequency, TF over GST control) | 1.45 fold enrichment (6-mer frequency, TF over GST control) | 1.29 fold enrichment (6-mer frequency, TF over GST control) | 1.2 fold enrichment (6-mer frequency, TF over GST control) | 1.13 fold enrichment (6-mer frequency, TF over GST control) | 1.09 fold enrichment (6-mer frequency, TF over GST control) | 1.1 fold enrichment (6-mer frequency, TF over GST control) | 1.99 fold enrichment (6-mer frequency, TF over GST control) | 1.08 fold enrichment (6-mer frequency, TF over GST control)
7 | ATCTGA | 1.1 fold enrichment (6-mer frequency, TF over GST control) | 1.07 fold enrichment (6-mer frequency, TF over GST control) | 1.16 fold enrichment (6-mer frequency, TF over GST control) | 1.21 fold enrichment (6-mer frequency, TF over GST control) | 1.09 fold enrichment (6-mer frequency, TF over GST control) | 1.2 fold enrichment (6-mer frequency, TF over GST control) | 1.01 fold enrichment (6-mer frequency, TF over GST control) | 1.12 fold enrichment (6-mer frequency, TF over GST control) | 1.4 fold enrichment (6-mer frequency, TF over GST control) | 1.24 fold enrichment (6-mer frequency, TF over GST control)
